Some of the results follow. Results filed as inconclusive are left out. Active and inactive are the calls of the source. Calls follow the shape of the dose curve; as a rule, active = well fitted activation curve with a large enough effect; inconclusive = small, poorly fitted or top-dose-only effect; inactive = flat fitted curve, though single readings scatter. Where a SMILES comes first, the peptide text is derived from it. The star is where a group is joined. OPac = O=C(CO*)c1ccccc1; Bz = O=C(c1ccccc1)*

The results in this text go back to PubChem BioAssay AID493078 (National Center for Advancing Translational Sciences (NCATS), 2011).
Potency is read from the fitted curve at half-maximal effect.

Sequence of Thyrotropin-releasing hormone receptor (Homo sapiens) (P34981 whole entry, looked up): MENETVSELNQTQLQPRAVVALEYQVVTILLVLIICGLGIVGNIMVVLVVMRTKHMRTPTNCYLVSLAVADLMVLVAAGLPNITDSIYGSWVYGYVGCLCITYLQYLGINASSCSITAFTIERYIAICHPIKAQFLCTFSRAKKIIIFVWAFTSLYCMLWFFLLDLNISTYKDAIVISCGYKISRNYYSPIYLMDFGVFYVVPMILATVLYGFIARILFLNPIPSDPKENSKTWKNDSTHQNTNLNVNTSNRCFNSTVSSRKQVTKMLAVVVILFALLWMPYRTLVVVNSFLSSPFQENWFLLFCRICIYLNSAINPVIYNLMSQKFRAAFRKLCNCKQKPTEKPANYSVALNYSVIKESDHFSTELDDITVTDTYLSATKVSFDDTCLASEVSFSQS

This experiment addresses Thyrotropin-releasing hormone receptor (Homo sapiens) (UniProt P34981). Description: qHTS for Small Molecule Agonists and Allosteric Enhancers of Human TRH Receptor: Confirmation Screen for Agonists. Also: nearly all actives have a fitted effect of over 75% in size. As to activation: 0% is about no effect. Particulars: TRHR-expressing cells, agonist activation read-out; series mostly up to 46.1 µM; activation: at the top concentration. From the text: NIH Chemical Genomics Center [NCGC]
NIH Molecular Libraries Probe Centers Network [MLPCN]
Assay Submitter (PI): Marvin Gershengorn
This project aims to identify small drug-like molecules that activate (agonists) the thyrotropin releasing hormone (TRH) receptor (TRHR) or enhance its TRH-stimulated activity (allosteric enhancers). TRHR, a drug-accessible cell surface receptor expressed in specific brain regions, and its ligand TRH have been implicated in several central nervous system disorders, including depression and anxiety. Small molecule TRHR agonists or allosteric enhancers that are metabolically stable and able to cross the blood-brain barrier might serve as probes to elucidate the roles of brain TRH receptors in animal models, and might be valuable as lead compounds for the development of drugs to treat patients with central nervous system disorders.
Upon TRHR-Gq activation in TRHR cells, intracellular calcium is released from stores in the endoplasmic reticulum.
For the HTS assay freshly prepared cells are plated at a density of 2000/well in 3 ul of complete DMEM medium containing 10% serum in 1536-well plates and cultured over night at 37 C in a humidified incubator with 5% CO2. The next day, 2 ul of a no wash calcium dye (ABD Bioquest) was added to the cells and plates were incubated at room temperature for 1 hour. For the assay, assay plates were loaded into the FDSS kinetic plate reader. A 10 cycle (1 second/cycle) baseline measurement is taken and then the FDSS online 1536 pintool delivers 23 nl of compound library (as well as TRH controls) to the plate. The plate is measured for kinetically at 1 cycle/sec for 180 seconds and is considered to be the agonist portion of the assay (eg, compounds which activate a positive calcium response during this portion are flagged as potential agonists). Following the 180 second read, 1 ul of either an EC20 (positive modulation assay) is delivered by an onboard pipette head. Measurements are taken kinetically for an additional 180 seconds.
TRHR FDSS Screening Protocol
1. Reagent, 3 uL 2000 cells/well 1536 TC treated Black plate in media containing 10% FCS
2. Time, 18 hours, 33.5C 5% CO2 (cells grown at 37C)
3. Reagent, 2 uL ABD fluo-8 Ca dye
4. Time, 30 min-1.5hrs hours, Room temp (6 plates/batch)
5. Detector, EX 480/EM 530C, FDSS 10 cycles baseline (1sec/cycle)
6. Compound, 23 nL of stock solution from library
7. Detector, EX 480/EM 530C, FDSS 230 cycles (1sec/cycle) Agonist mode
8. Compound, 1 ul EC20 of TRH made up in HEPES HBSS, 10 nM final
9. Detector, EX 480/EM 530C, FDSS 100 cycles (1sec/cycle) Potentiator mode
For orientation: In qHTS, concentration-response curves come from the screen itself.
Regarding `Cn1cccc1C1(C(F)(F)F)NCCNC1=O` (stereo not given), the “activation” value was -0.557% (inactive).

For the molecule `Cc1ccc(-c2cn(S(=O)(=O)c3cccc([N+](=O)[O-])c3)nc2N)cc1`, the “activation” value is -0.713% (inactive). With `COc1cc(/C=C(\C#N)c2nc3ccccc3[nH]2)ccc1O`, the Potency is 20.6 µM (active). Take `O=c1o[nH]c(-c2ccccc2)c1N=Nc1c(F)cccc1Cl`: the “activation” value was 1.97% (inactive). `c1cnc(N2CCN(c3ccc4ccccc4n3)CC2)nc1`: the “activation” value is -0.415% (inactive).

With `CCOc1cc(CN2CCCC(CO)(Cc3ccc(F)cc3F)C2)ccc1OC` (stereo not given), the “activation” value is 7.9% (inactive). Turning to `CC(C)c1nnc(NC(=O)CCC(=O)N2CCN(c3cccc(Cl)c3)CC2)s1`, the “activation” value is 0.507% (inactive). Consider `COc1ccc(OCc2n[nH]c(=S)n2N)cc1`, for which the “activation” value was 5.54% (inactive). As for `O=c1[nH]c2cccnc2n(CCNc2ncc(C(F)(F)F)cc2Cl)c1=O`, the “activation” value was -0.203% (inactive).

For the molecule `COC(=O)c1cc(N2CCNCC2)nc2ccccc12`, the “activation” value was -0.329% (inactive). `CC1(C)Cc2c(cnn2-c2cccc(F)c2)C(NC(=O)c2cc[n+]([O-])cc2)C1` (stereo not given): the “activation” value is -0.329% (inactive). With `NC(N)=Nc1nc(-c2ccccc2)c2cc(Cl)ccc2n1`, the “activation” value is -0.768% (inactive).

On to `CN(C(=O)CSc1nnc(Nc2ccccc2)s1)C1CCS(=O)(=O)C1` (stereo not given), for which the “activation” value is 1.65% (inactive).

As to `Cc1cccn2c(=O)c3cc(C(=O)NC4CCCCC4)sc3nc12`, the “activation” value was -0.406% (inactive). `CCc1ccccc1NC(=O)/C(=C/c1ccccc1)c1ccccc1`: the “activation” value was 2.38% (inactive). For the molecule `COc1cc(C2C3=C(CCCC3=O)OC3=C2C(=O)CCC3)ccc1OCC(=O)Nc1ccccc1`, the “activation” value is 1.24% (inactive). `Cc1c(/C=N\NC(=O)c2cc3ccccc3o2)c2ccccc2n1C`: the “activation” value is 1.06% (inactive). As to `O=C1C(=O)N(CCCO)C(c2ccccc2)/C1=C(\O)c1ccc(Br)cc1` (stereo not given), the “activation” value is -0.674% (inactive). For the molecule `Cc1csc(CN(C)C(=O)CC2C(=O)NCCN2CC(C)(C)C)n1` (stereo not given), the “activation” value is 0.768% (inactive).

`N#Cc1ccc(Oc2cc(C(F)(F)F)nc(-c3ccccn3)n2)cc1`: the “activation” value is 0.518% (inactive). Consider `Cc1nn(Cc2ccccc2)c(C)c1C(=O)N1CCN(CC(=O)Nc2ccccc2Cl)CC1`, for which the “activation” value was 2.59% (inactive). With `Cc1ccc(Cl)c(OCC(=O)N2CCc3ccccc3C2)c1`, the “activation” value is 1.54% (inactive). Regarding `CC1=C(C)CC(C(=O)NC(C)CCc2ccccc2)C(C(=O)O)C1` (stereo not given), the “activation” value was -0.557% (inactive). Regarding `CC(=O)N1CCN(CC(=O)Nc2ccc(C)c(F)c2)CC1`, the “activation” value is 0.713% (inactive). In the case of `NS(=O)(=O)c1cccc(NC(=O)CSc2nc3ccccc3n2-c2ccccc2)c1`, the “activation” value is 1.92% (inactive). Turning to `CC(=O)c1cc(NC(=O)c2ccccc2)c(=O)oc1/C=C/N(C)C`, the Potency was 20.6 µM (active). `Cc1cc(C(=O)CCl)c(C)n1CC1COc2ccccc2O1` (stereo not given): the “activation” value was -0.57% (inactive). Take `O=C(Nc1ccccc1)c1cccnc1Nc1ccccc1`: the “activation” value was 0.548% (inactive). As to `O=C(/C=C/c1ccc(N2CCOCC2)cc1)c1ccccc1`, the Potency was 20.6 µM (active). Take `O=C(CN1C(=O)c2cccc3cccc1c23)Nc1ccccc1`: the “activation” value was -0.467% (inactive). Turning to `CCOC(=O)C1=C(O)/C(=C/c2cc(C)n(-c3ccccc3)c2C)N=C1C`, the “activation” value is 0.557% (inactive). Still for that read-out and setting: for `C/C(=N/OC(=O)c1ccc(Br)cc1)c1ccc(C)cc1` the value was 0.726% (inactive); for `CSc1nnnn1-c1c(C)cc(C)cc1C`, 2.69% (inactive).

For the molecule `Cc1cc(S(=O)(=O)c2cc3ccc(O)c(C)c3oc2=O)ccc1F`, the Potency is 20.6 µM (active).

Regarding `C/C(=C\c1ccco1)CN1CCC(N2CCC(C(=O)N3CCOCC3)CC2)CC1`, the “activation” value was 1.27% (inactive). Regarding `CCOc1ncccc1C(=O)OCC(=O)N1c2ccccc2CC1C` (stereo not given), the “activation” value was -0.311% (inactive).

As for `CC(=O)n1c(C=Nc2ccccc2)c(O)c2ccccc21`, the Potency is 20.6 µM (active). For the molecule `O=C(CNC(=O)c1ccccc1)NCC(=O)OCC(=O)c1ccccc1` (Bz-Gly-Gly-OPac), the “activation” value is -0.384% (inactive). Take `CCc1nnc(NC(=O)[C@@H](NC(=O)c2cccc(C)c2)C(C)C)s1`: the “activation” value is 0.557% (inactive). As for `COc1ccc(Cl)cc1NC(=O)CN(C)Cc1ccc(OC)c(OC)c1`, the “activation” value is 2.33% (inactive).
